Records with an inconclusive call do not appear. The source made the active and inactive calls. Unless noted, the call rests on the fitted dose curve.
Key:
[1] = Validation screen for inhibitors of Lassa infection (AID 463096); further: on the % scale 0 is the no-effect control and ±100 the full control effect
[2] = Inducers of the Endoplasmic Reticulum Stress Response (ERSR) in human glioma: Validation (AID 504836; active means well fitted curve in the direction sought with a large enough effect; an effect the other way counts as inactive or inconclusive; further: 0% is about no effect)
Summary of the method: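 ERSR induction read as luciferase luminescence (Bright-Glo, 10 min at room temperature) in stably transfected human U87-MG glioma cells exposed to compounds for 16 h, using GRP78 as sensor.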

[3] = qHTS for Inhibitors of the Functional Ribonucleoprotein Complex (vRNP) of Lassa (LASV) Arenavirus: LASV Primary Screen - GLuc reporter signal (AID 1347082; calls by dose curve; tested in HEK293 reporter line; further: series mostly up to about 57 µM; on the % scale 0 is the no-effect control and ±100 the full control effect; nearly all actives have a fitted effect of over 60% in size)
[4] = qHTS for Inhibitors of the Functional Ribonucleoprotein Complex (vRNP) of Lassa (LASV) Arenavirus: Viability assay - alamar blue signal for LASV Primary Screen (AID 1347083; calls by dose curve; tested in HEK293 reporter line; further: series mostly up to about 57 µM; on the % scale 0 is the no-effect control and ±100 the full control effect; nearly all actives have a fitted effect of over 80% in size)
[5] = qHTS for Inhibitors of the Functional Ribonucleoprotein Complex (vRNP) of Lymphocytic Choriomeningitis Arenaviruses (LCMV): Viability assay - alamar blue signal for LCMV Primary Screen (AID 1347085; calls by dose curve; tested in HEK293 reporter line; further: series mostly up to about 57 µM; on the % scale 0 is the no-effect control and ±100 the full control effect; nearly all actives have a fitted effect of over 80% in size)
[6] = molecular target: Nucleoprotein (Lymphocytic choriomeningitis virus (strain Armstrong)) (UniProt P09992); assay: qHTS for Inhibitors of the Functional Ribonucleoprotein Complex (vRNP) of Lymphocytic Choriomeningitis Arenaviruses (LCMV): LCMV Primary Screen - GLuc reporter signal (AID 1347086); further: series mostly up to about 57 µM; on the % scale 0 is the no-effect control and ±100 the full control effect; nearly all actives have a fitted effect of over 70% in size
[7] = molecular target: Alpha-galactosidase (Coffea arabica) (UniProt Q42656); assay: Counterscreen for Glucocerebrosidase Inhibitors: qHTS Assay for Coffee Bean alpha-Galactosidase at pH 4.5 (AID 957; active means well fitted curve in the direction sought with a large enough effect; an effect the other way counts as inactive or inconclusive;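 further: series mostly up to about 77 µM; plate controls were enzyme alone for no effect and no enzyme for full effect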)
Summary of the method: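 Fluorogenic qHTS at pH 4.5 (citrate buffer with Tween-20): 2 nM enzyme, 80 uM 4-MU-alpha-galactoside substrate, compound titrated 0.7 nM to 77 uM, 20 min room temperature. Glycine/NaOH stop; 4-MU read Ex 365/Em 440; Hill-equation AC50 against no-enzyme and enzyme controls.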

[8] = molecular target: Alpha-galactosidase (Coffea arabica) (UniProt Q42656); assay: Counterscreen for Glucocerebrosidase Inhibitors: qHTS Assay for Coffee Bean alpha-Galactosidase at pH 5.9 (AID 998; active means well fitted curve in the direction sought with a large enough effect; an effect the other way counts as inactive or inconclusive;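 further: plate controls were uninhibited enzyme for no effect and no-enzyme basal signal for full effect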)
Summary of the method: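 Fluorogenic 4-MU substrate hydrolysis, 80 uM substrate and 2 nM coffee bean alpha-galactosidase, pH 5.9 citrate buffer, 20 min at room temperature, then NaOH/glycine stop. Titration 0.7 nM–77 uM, normalized to no-enzyme and enzyme controls, AC50 via Hill equation.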

[9] = molecular target: Bile acid receptor (Homo sapiens) (UniProt Q96RI1); assay: qHTS assay for small molecule agonists of farnesoid X receptor signaling (AID 588527); conditions: HEK293T FXR-UAS-bla, beta-lactamase ratio, 16 h; activation: stronger effect = higher value;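 further: series mostly up to about 77 µM; 0% = vehicle basal and 100% = reference agonist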
Summary of the method: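 Read-out: beta-lactamase reporter fluorescence with CCF4 substrate in GeneBLAzer FXR-UAS-bla HEK293T cells, after 16 h compound exposure at 37 C. Response scaled between DMSO basal (0%) and chenodeoxycholic acid at 100 uM (100%).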

Sequence of Nucleoprotein (Lymphocytic choriomeningitis virus (strain Armstrong)) (P09992 whole entry, looked up): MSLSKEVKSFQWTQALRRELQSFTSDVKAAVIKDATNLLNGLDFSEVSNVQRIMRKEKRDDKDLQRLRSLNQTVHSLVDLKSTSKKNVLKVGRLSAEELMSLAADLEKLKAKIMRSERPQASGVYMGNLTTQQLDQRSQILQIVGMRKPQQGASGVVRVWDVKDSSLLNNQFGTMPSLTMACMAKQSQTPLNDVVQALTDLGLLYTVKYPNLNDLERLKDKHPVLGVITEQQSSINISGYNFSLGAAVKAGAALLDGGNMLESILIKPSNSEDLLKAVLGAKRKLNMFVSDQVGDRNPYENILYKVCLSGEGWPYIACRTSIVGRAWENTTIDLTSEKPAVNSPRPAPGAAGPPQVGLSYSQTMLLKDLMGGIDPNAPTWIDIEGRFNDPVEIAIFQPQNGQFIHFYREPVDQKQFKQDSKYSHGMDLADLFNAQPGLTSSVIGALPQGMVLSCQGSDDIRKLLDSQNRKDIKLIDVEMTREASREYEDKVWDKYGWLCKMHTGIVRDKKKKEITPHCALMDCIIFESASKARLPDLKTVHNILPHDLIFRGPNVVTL
Sequence of Alpha-galactosidase (Coffea arabica) (Q42656 whole entry, looked up): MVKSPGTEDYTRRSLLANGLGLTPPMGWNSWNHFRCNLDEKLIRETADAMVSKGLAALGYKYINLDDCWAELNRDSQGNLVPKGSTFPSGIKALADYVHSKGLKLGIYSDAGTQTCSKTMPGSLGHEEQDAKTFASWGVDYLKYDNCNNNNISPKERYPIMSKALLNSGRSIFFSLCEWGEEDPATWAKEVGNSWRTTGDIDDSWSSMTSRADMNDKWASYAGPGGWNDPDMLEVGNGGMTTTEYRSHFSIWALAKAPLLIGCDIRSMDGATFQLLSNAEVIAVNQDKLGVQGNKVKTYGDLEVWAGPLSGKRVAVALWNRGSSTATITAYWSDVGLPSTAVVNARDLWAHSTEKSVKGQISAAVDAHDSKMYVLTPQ
Sequence of Bile acid receptor (Homo sapiens) (Q96RI1 whole entry, looked up): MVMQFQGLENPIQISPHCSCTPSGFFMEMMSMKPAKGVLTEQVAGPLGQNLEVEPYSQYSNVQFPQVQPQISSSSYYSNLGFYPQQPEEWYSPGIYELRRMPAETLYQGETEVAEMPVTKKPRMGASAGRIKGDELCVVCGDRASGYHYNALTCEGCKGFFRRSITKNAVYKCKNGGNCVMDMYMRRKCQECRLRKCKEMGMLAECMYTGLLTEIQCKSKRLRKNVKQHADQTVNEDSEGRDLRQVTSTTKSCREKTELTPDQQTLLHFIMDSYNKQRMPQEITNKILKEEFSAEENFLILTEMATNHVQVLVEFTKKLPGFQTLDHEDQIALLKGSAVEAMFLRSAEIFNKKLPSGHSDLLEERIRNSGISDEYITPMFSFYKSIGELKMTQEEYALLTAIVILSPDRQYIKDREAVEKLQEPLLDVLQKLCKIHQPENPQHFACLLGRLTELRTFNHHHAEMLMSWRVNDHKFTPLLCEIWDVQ

C=C(C)C1CC=C(C(=O)O)CC1 (centres undefined)
inactive: Potency [1] | outcome [2] | Potency [3] | Potency [4] | Potency [5] | Potency [6]

CCCCCC[C@@H]([C@@H](C)O)n1cnc2c(N)ncnc21
inactive: Potency [1] | outcome [2] | Potency [3] | Potency [4] | Potency [5] | Potency [6]

CC(C)(C)NCC(O)COc1cccc2[nH]c(=O)[nH]c12 (centres undefined)
inactive: Potency [1] | outcome [2] | Potency [3] | Potency [4] | Potency [5] | Potency [6]

COC(=O)C(C)(N)Cc1ccc(O)cc1 (centres undefined)
inactive: Potency [1] | outcome [2] | Potency [3] | Potency [4] | Potency [5] | Potency [6]

Cn1cc(C(F)(F)F)nc1-c1ccc(OCC(O)CNCCOc2ccc(O)c(C(N)=O)c2)cc1 (centres undefined)
inactive: Potency [1] | outcome [2] | Potency [3] | Potency [4] | Potency [5] | Potency [6]

CC(N)(C(=O)O)c1ccc(C(=O)O)cc1 (centres undefined)
inactive: Potency [1] | outcome [2] | Potency [3] | Potency [4] | Potency [5] | Potency [6]

Cc1ccc(C(=O)O[C@H](C(=O)O)[C@@H](OC(=O)c2ccc(C)cc2)C(=O)O)cc1 (tested in a mixture with another compound)
inactive: Potency [1] | outcome [2] | Potency [3] | Potency [4] | Potency [5] | Potency [6]

CCCCCCCCCCCCCCCC(=O)OC(CC(=O)O)C[N+](C)(C)C (centres undefined)
inactive: Potency [1] | outcome [2] | Potency [3] | Potency [4] | Potency [5] | Potency [6]

NCCC1CCCC(CCN)N1 (centres undefined)
inactive: Potency [1] | outcome [2] | Potency [3] | Potency [4] | Potency [5] | Potency [6]

OC[C@H]1NC[C@@H](O)[C@@H]1O
inactive: Potency [1] | outcome [2] | Potency [3] | Potency [4] | Potency [5] | Potency [6]

Cn1c(=O)c2c(nc(/C=C/c3cccc(Cl)c3)n2C)n(C)c1=O
inactive: Potency [1] | outcome [2] | Potency [3] | Potency [4] | Potency [5] | Potency [6]

CCCCCCCCCCCCCCCCCCOC[C@H](COP(=O)([O-])OCC[N+](C)(C)C)OC
inactive: Potency [1] | outcome [2] | Potency [3] | Potency [4] | Potency [5] | Potency [6]

O=C(O)C1CCCNC1 (centres undefined)
inactive: Potency [1] | outcome [2] | Potency [3] | Potency [4] | Potency [5] | Potency [6]

NC(C(=O)N[C@@H]1C(=O)N2C(C(=O)O)=C(Cl)CS[C@H]12)c1ccccc1 (some centres undefined)
inactive: Potency [1] | outcome [2] | Potency [3] | Potency [4] | Potency [5] | Potency [6]

CO/N=C(\C(=O)N[C@@H]1C(=O)N2C(C(=O)O)=C(CSc3nc(=O)c(O)nn3C)CSC12)c1csc(N)n1 (some centres undefined)
inactive: Potency [1] | outcome [2] | Potency [3] | Potency [4] | Potency [5] | Potency [6]

c1ccc(C2CN3CCSC3=N2)cc1 (centres undefined)
inactive: Potency [1] | outcome [2] | Potency [3] | Potency [4] | Potency [5] | Potency [6]

O=C1C2C=CC=CC2=NC(=S)N1CCN1CCC(=C(c2ccc(F)cc2)c2ccc(F)cc2)CC1 (centres undefined)
inactive: Potency [1] | outcome [2] | Potency [3] | Potency [4] | Potency [5] | Potency [6]

CCCCN1CCC(n2c(=O)[nH]c3ccccc32)CC1
inactive: outcome [7] | outcome [8] | Potency [1] | outcome [2] | Potency [3] | Potency [4] | Potency [5] | Potency [6]

NC(N)=NCCCCN=C(N)N
inactive: outcome [7] | outcome [8] | Potency [1] | outcome [2] | Potency [3] | Potency [4] | Potency [5] | Potency [6]

CC1CN(S(=O)(=O)c2cccc3cnccc23)CCN1 (centres undefined)
inactive: Potency [1] | outcome [2] | Potency [3] | Potency [4] | Potency [5] | Potency [6]

CCCn1c(=O)c2c(ncn2C)n(CCC)c1=O
inactive: outcome [7] | outcome [8] | Potency [1] | outcome [2] | Potency [3] | Potency [4] | Potency [5] | Potency [6]

O=C(/C=C/c1ccc(O)cc1)c1ccc(O)cc1O
inactive: Potency [1] | outcome [2] | Potency [3] | Potency [4] | Potency [5] | Potency [6]

O=C(O)CC1CCCc2ccccc2C1O (centres undefined)
inactive: Potency [1] | outcome [2] | Potency [3] | Potency [4] | Potency [5] | Potency [6]

N[C@@H](Cc1ccc(F)cc1)C(=O)O
inactive: Potency [1] | outcome [2] | Potency [3] | Potency [4] | Potency [5] | Potency [6]

CCCCCCCCCCCCCCSCC(=O)O
inactive: outcome [7] | outcome [8] | Potency [1] | outcome [2] | activation [9] 0.99% | Potency [3] | Potency [4] | Potency [5] | Potency [6]

CC(N)=NCCCC[C@@H](N)C(=O)O
inactive: Potency [1] | outcome [2] | Potency [3] | Potency [4] | Potency [5] | Potency [6]

Oc1ccc(C2CNCc3sccc32)cc1O (centres undefined)
inactive: Potency [1] | outcome [2] | Potency [3] | Potency [4] | Potency [5] | Potency [6]

NCCCCCCCCCCN
inactive: outcome [7] | outcome [8] | Potency [1] | outcome [2] | Potency [3] | Potency [4] | Potency [5] | Potency [6]
